Measurements from the supplement of paper PMC6555819.

Experiments:
Assay in all cases: PBM binding z-score (relative to random genomic background probes); higher = stronger binding; sequences stand for … in GC…GCGATTGACAGCGTAGAATGAAGG
[1] = system: FXR:RXRa (NR concentration 270 nM, RXRa partner concentration 90 nM)
Summary of the method: (§1)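 Scanned fluorescence from custom Agilent 4×180K protein-binding microarrays was regression-normalized. Binding z-scores use random background probes as reference. Ligand-free nuclear receptor dimers were incubated on the arrays for 1 h and detected with antibodies against each partner (one per run).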

[2] = system: LXRa:RXRa (NR concentration 270 nM, RXRa partner concentration 90 nM)
Summary of the method: as §1

[3] = system: LXRa homodimer (NR concentration 270 nM)
Summary of the method: as §1

[4] = system: LXRb:RXRa (NR concentration 270 nM, RXRa partner concentration 90 nM)
Summary of the method: as §1

[5] = system: LXRb homodimer (NR concentration 270 nM)
Summary of the method: as §1

[6] = system: PPARa:RXRa (NR concentration 270 nM, RXRa partner concentration 90 nM)
Summary of the method: as §1

[7] = system: PPARg:RXRa (NR concentration 180 nM, RXRa partner concentration 90 nM)
Summary of the method: as §1

[8] = system: PPARg:RXRa 270nM:90nM, anti-RXR (NR concentration 270 nM, RXRa partner concentration 90 nM)
Summary of the method: as §1

[9] = system: PPARg:RXRa 30nM:10nM, anti-RXR (NR concentration 30 nM, RXRa partner concentration 10 nM)
Summary of the method: as §1

[10] = system: PPARg:RXRa 90nM:30nM, anti-RXR (NR concentration 90 nM, RXRa partner concentration 30 nM)
Summary of the method: as §1

[11] = system: PPARg:RXRa DBDmut IVT, anti-RXR (DBD mutation: RXRa K156A/R161A, NR concentration 270 nM, RXRa partner concentration 90 nM)
Summary of the method: as §1

[12] = system: PPARg:RXRa IVT, anti-PPARg (NR concentration 270 nM, RXRa partner concentration 90 nM)
Summary of the method: as §1

[13] = system: PPARg DBDmut:RXRa IVT, anti-PPARg (DBD mutation: PPARg1 K132A/R137A, NR concentration 270 nM, RXRa partner concentration 90 nM)
Summary of the method: as §1

[14] = system: PPARg DBDmut IVT, anti-PPARg (DBD mutation: PPARg1 K132A/R137A, NR concentration 270 nM)
Summary of the method: as §1

[15] = system: PPARg homodimer (NR concentration 180 nM)
Summary of the method: as §1

[16] = system: PXR:RXRa (NR concentration 270 nM, RXRa partner concentration 90 nM)
Summary of the method: as §1

[17] = system: PXR homodimer (NR concentration 270 nM)
Summary of the method: as §1

[18] = system: RARa:RXR (NR concentration 270 nM, RXRa partner concentration 90 nM)
Summary of the method: as §1

[19] = system: RARa homodimer (NR concentration 270 nM)
Summary of the method: as §1

[20] = system: RARb:RXRa (NR concentration 270 nM, RXRa partner concentration 90 nM)
Summary of the method: as §1

Sequence | PBM binding z-score [1] | PBM binding z-score [2] | PBM binding z-score [3] | PBM binding z-score [4] | PBM binding z-score [5] | PBM binding z-score [6] | PBM binding z-score [7] | PBM binding z-score [8] | PBM binding z-score [9] | PBM binding z-score [10] | PBM binding z-score [11] | PBM binding z-score [12] | PBM binding z-score [13] | PBM binding z-score [14] | PBM binding z-score [15] | PBM binding z-score [16] | PBM binding z-score [17] | PBM binding z-score [18] | PBM binding z-score [19] | PBM binding z-score [20]
CCGACTGGGGCCAGGTTACCATAACGCACAGCCA | 0.0157 | -0.087 | -0.139 | 0.152 | -0.749 | 0.188 | 0.629 | 0.301 | -0.675 | -0.256 | -0.238 | -0.22 | -1.52 | -1.47 | 0.249 | -0.136 | -0.0661 | 0.176 | -0.0137 | 0.996
CCGACTGGGGAAAAGGTTACCATACTCAGTACGA | 0.132 | 0.716 | -0.0897 | 1.29 | -0.67 | 3.82 | 6.95 | 7.47 | 6.02 | 8.23 | 0.816 | 2.89 | -0.258 | -0.129 | 1.18 | 0.978 | -0.181 | 1.8 | 0.0679 | 1.59
GGAACGAGGGCACGTTGATAGCAGAGTTTGATGG | 0.419 | 0.105 | -0.441 | 0.08 | -0.424 | 1.67 | 1.7 | 1.56 | 0.331 | 1.19 | 4.33 | 3.73 | 0.361 | -0.223 | -0.0757 | 0.508 | -0.125 | 0.282 | -0.225 | 2.37
TCTTGTAGATCATCAGGTTAAGAAAGCTGGCCAA | 0.48 | 0.703 | 0.27 | 0.642 | -0.0532 | 0.993 | -0.352 | 1.6 | 2.71 | 1.98 | 2.18 | 1.18 | 1.16 | 0.736 | 0.119 | 0.47 | -0.117 | 0.63 | 0.422 | 0.398
ATGTCTAGGTAAAAGTTCAGTGAATCCCGAGGAT | 0.745 | 1.33 | 1.16 | 0.843 | 0.542 | 3.76 | 7.03 | 6.9 | 5.57 | 7.4 | 1.33 | 3.13 | 0.931 | 0.765 | 1.17 | 1.87 | 1.49 | 1.77 | 0.698 | 2.39
GATAAAGGGTCAAGGCCAGAGTACGCGTATTGAT | 7.29 | 5.43 | 0.637 | 4.49 | 0.548 | 6.28 | 6.56 | 6.32 | 3.17 | 5.23 | 3.62 | 4.58 | 0.966 | 0.381 | 3.16 | 4.19 | 0.42 | 5.07 | 0.732 | 5.26
AGAATGAGGTTATGCGTAGATCAGGGAAGAAAGT | 1.66 | 1.51 | -0.231 | 1.31 | -0.169 | 3.1 | 1.44 | 2 | 0.664 | 1.12 | 2.31 | 2.01 | 0.845 | 0.71 | 0.621 | 0.966 | 0.308 | 1.32 | 0.403 | 1.57
CCTACTGGGACAAAAAGGTCATTGATGCCGATAA | 3.77 | 4.52 | 4.09 | 4.16 | 0.878 | 4.96 | 3.4 | 4.19 | 2.01 | 3.72 | 4 | 4.26 | 0.444 | -0.273 | 3.86 | 4.85 | 4.14 | 5.36 | 1.97 | 3.94
TCTAGTTGGTCAAAGGTCACACCCTCGAAATGCG | 5.49 | 5.27 | 4.32 | 5.41 | 1.92 | 6.69 | 11.6 | 10.1 | 10.3 | 12.2 | 3.68 | 6.43 | 1.66 | 0.719 | 6.91 | 6.04 | 2.22 | 7.62 | 4.33 | 5.02
TCTTGTAGATCAATAGAGATTAAGAAAGTGCGCT | -0.285 | 0.252 | -0.543 | -0.171 | -0.122 | -0.000927 | 0.302 | 1.34 | 2.5 | 2.08 | 1.45 | 0.39 | 0.292 | 1.02 | -0.0923 | 0.374 | 0.261 | -0.0638 | 0.076 | -0.192
CATACAGGGTCAGCAAGGCCAGAGTAGGGACGGC | 4.73 | 3.36 | -0.0417 | 2.23 | -0.0671 | 4.51 | 3.47 | 3.27 | 0.536 | 2.04 | 1.19 | 2.54 | 0.587 | 0.984 | 1.18 | 2.66 | 0.241 | 3.24 | 0.341 | 4.25
TCATGTAGGTAAATGCTAGGTGAAAGTCCGATCT | 0.737 | 0.46 | 0.144 | 0.503 | 0.151 | 1.33 | 0.723 | 2.1 | 2.88 | 2.6 | 4.15 | 3.44 | 0.811 | 1.12 | 0.796 | 0.502 | 0.512 | 0.568 | 1.39 | 0.378
CAAACTAGGTCAAGGTCACAGTCGGTTTGTGCCA | 6.76 | 5.24 | 3.28 | 4.15 | 0.607 | 6.25 | 9.88 | 8.18 | 6.72 | 8.13 | 8.39 | 8.56 | 6.22 | 2.94 | 5.11 | 5.3 | 1.75 | 5.94 | 1.99 | 5.17
CCTAGCAGGCCAATCTGGGTCACTCTAGGCTTGA | 0.0739 | 0.774 | -0.56 | 0.28 | -1.07 | 2.36 | 1.46 | 1.75 | -0.203 | 0.673 | 3.94 | 4.77 | -0.959 | -1.14 | 0.236 | 0.544 | -0.524 | 1.17 | -1.01 | 1.28
